Assay outcomes as filed in PubChem.
The list is not random: actives were taken first. Their share in the collection is about 2.1%.
aSyn yeast inh: qHTS of alpha-syn Inhibitors; Potency, µM (top dose mostly 46.1 µM), without a hit: at the top dose growth rescue (activation), usual class: activators; hit rate 0.14% among 370,000; AID 652106, 2013; Yeast expressing alpha-synuclein, growth rescue, BacTiter-Glo, 24 h; further: % of control where 0% means no effect; nearly all actives have a fitted effect of over 65% in size
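Galactose-induced alpha-syn yeast (OD600=0.02, raffinose-pregrown) + pinned cpd, 24 hr, 30 deg C; growth by BacTiter-Glo luminescence. Growth restoration scores as activation.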
TDP-43 yeast inh: qHTS of TDP-43 Inhibitors. TDP-43 expressing yeast growth rescue, BacTiter-Glo, 24 h. Potency, µM (highest dose often 46.1 µM), inactives show at the top dose growth rescue (activation), actives largely listed as activators. hit rate 1.8% among 410,000; further: % of control where 0% means no effect; nearly all actives have a fitted effect of over 50% in size
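Growth rescue of TDP-43-toxic yeast measured as ATP luminescence (BacTiter-Glo). Cells grown to mid-log in raffinose, induced in galactose at OD600=0.02, exposed to compound 24 hr at 30 deg C.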
Abeta rescue: qHTS for compounds that reverse cellular toxicity of Amyloid beta (A-beta) peptide in yeast: Primary Screen; yeast expressing A-beta42, growth rescue, OD600, 48 h; response scale: 0% DMSO, 100% iron-clioquinol control; Potency, µM (top dose mostly 46.1 µM), usual class: activators; hit rate 0.063% among 410,000; further: nearly all actives have a fitted effect of over 55% in size
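Yeast growth medium received pinned compounds, then yeast cells expressing toxic A-beta were added; plates incubated at 30 C for 48 hr. Growth read as absorbance at 600 nm, normalized to DMSO and equimolar FeCl3 plus clioquinol controls.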
FUS yeast rescue: qHTS for Suppressors of FUS Proteinopathy: Primary screen using FUS-linked yeast assay; Potency, µM (series often up to 76.6 µM), most hits filed as activators; S. cerevisiae FUS-expressing, growth rescue, OD600, 24 h; hit rate 0.24% among 390,000;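 further: plate controls were DMSO vehicle for no effect and reference control for full effect; nearly all actives have a fitted effect of over 55% in size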
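S. cerevisiae expressing FUS from galactose induction served as the toxicity model. Growth after 24hr at 30C, read as absorbance at 600 nm, indicates suppression of toxicity; compounds dosed at several concentrations.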
* = called active by the depositor; i = inactive; u = inconclusive; x = no result shown; ! = not confirmed by another sample; [ ] = another dose, or the depositor's remark. The call rests on the fitted dose curve; in most records, active means well fitted curve in the direction sought with a large enough effect; inconclusive means small, poorly fitted or top-dose-only effect, or another doubt; inactive means no such curve, though single readings can be large; an effect the other way counts as inactive or inconclusive. Potency means the concentration at half of the fitted maximal effect.

SMILES	aSyn yeast inh	TDP-43 yeast inh	Abeta rescue	FUS yeast rescue
Fc1ccccc1Cn1cc(C(=S)N2CCOCC2)c2ccccc21	20µM*	u	u	i
O=C(CCC1N=C2c3ccccc3N=C(SCc3cccc(Cl)c3)N2C1=O)NCCc1ccccc1 (stereo not drawn)	x	u	i	u
S=c1[nH]nc(Cc2sc(-c3ccccc3)nc2-c2ccccc2)o1	-66%	13µM*	i	u
Cc1ccc(S(=O)(=O)N2CCN(c3nc(N(C)c4cc(Cl)ccc4O)nc4ccccc34)CC2)cc1	2%	x	x	x
CCC(C)NC(=O)c1ccc2nc(-c3cccs3)c(-c3cccs3)nc2c1 (stereo not drawn)	12%	x	x	x
Cn1c(SCc2c(Cl)cccc2Cl)nnc1-c1cccs1	12%	18µM*	i	i
COc1cc(OC)cc(C(=O)NC(=S)NNC(=O)Cc2cccs2)c1	u	13µM*	i	i
COc1ccc2oc(C(=O)N3CCCc4ccccc43)c(C)c2c1	-15%	16µM*	i	i
Cc1cc(C)n(-c2cc(C(C)(C)C)nc3c(-c4ccccc4)cnn23)n1	-6%	14µM*	i	i
CSc1ncc(Cl)c(C(=O)Nc2ccc(S(=O)(=O)N3CCC(C)CC3)cc2)n1	x	14%	i	i
COc1ccccc1Nc1nc(-c2cccc([N+](=O)[O-])c2)cs1	-20%	22µM*	i	i
CC(=O)Oc1ccc(-c2csc(Nc3ccc(Cl)cn3)n2)cc1	-13%	13µM*	i	i
Cc1ccc(CN(C)C(=O)c2cccc(S(=O)(=O)N3CCc4ccccc4C3)c2)o1	2%[1.84 µM]	35µM*	i	i
COc1cc(-c2c(NC(=O)c3ccco3)oc3c(C)cccc3c2=O)cc(OC)c1OC	-6%	-10%	i	i
COc1ccc(CC(=O)NCC(c2ccc(N(C)C)cc2)N2CCOCC2)cc1OC (stereo not drawn)	x	21%	i	i
CN(C)c1ccc(/C=C2\CCc3ccccc32)cc1	1%	x	x	x
COC(=O)[C@]12C[C@H](CC(=O)N3CCN(C(=O)c4ccco4)CC3)C(=O)N(Cc3cccc4ccccc34)C1=C[C@H](C1CCCC1)O[C@@H]2C	x	x	x	16µM*
CC(=O)N1CCc2c(sc3c2c(=O)n(-c2ccccc2Cl)c(=O)n3Cc2cccc(C)c2)C1	x	35µM*	i	u
Cc1cccc(C)c1NC(=O)C(c1ccc(C#N)cc1)n1c(=O)c(-c2cc3ccccc3[nH]2)nc2ccccc21 (stereo not drawn)	29%	10µM*	u	i
COc1ccccc1NC(=O)c1ccc(-c2ccccc2[N+](=O)[O-])o1	2%	32µM*	i	i
CC(=O)Nc1ccc(/C=C/C(=O)c2ccc(-n3nncc3-c3ccccc3)cc2)cc1	7%	x	x	x
Oc1ccc(Br)cc1-c1nc2cnccn2c1NC1CCCC1	11%	22µM*	i	i
CC(=O)c1ccc(NC(=O)c2nc(-c3ccccc3)n(-c3ccccc3Cl)n2)cc1	x	14µM*	i	u
COc1ccc(C(=O)NC(=S)NNC(=O)c2ccc(C)cc2)cc1	24%	0%	u	i
COc1ccc(NC(=S)NC(=O)c2ccccc2)cn1	2%	5%	i	i
SMILES	aSyn yeast inh	TDP-43 yeast inh	Abeta rescue	FUS yeast rescue
CCOC(=O)C1(C(=O)OCC)Cc2c([nH]c3ccccc23)[C@]2(N1)C(=O)N(C)c1ccc(Br)cc12	x	x	x	i
CSc1cccc(NC(=O)c2c(Cl)cnn2C)c1	2%	u	i	i
N#C/C(=C\c1ccncc1)c1nc2ccccc2o1	2%	-10%	i	i
COc1ccc([C@@H]2CC=C(C(=O)O)[C@H](c3ccc(Cl)cc3)N2S(=O)(=O)c2ccccc2C)cc1	-33%	18µM*	i	u
COc1c(S(=O)(=O)N2CCN(C(=O)c3ccco3)CC2)ccc(Cl)c1Cl	17%	13µM*	i	i
Cn1c(NCC2CCCCC2)nc2cc(-c3ccsc3)sc2c1=O	11%	20µM*	i	i
Clc1cccc(-n2ncc3c(NC4CCCCCC4)ncnc32)c1	x	35µM*	i	i
COc1ccccc1N1CCN(C(=O)c2sc3nc(-c4ccc(F)cc4)cn3c2C)CC1	17%	11µM*	i	u
COc1ccc(S[C@]2(C(=O)N(C)C)CC(=O)N(C(=O)C3CC3)[C@@H]2c2ccc(OC)cc2)cc1	x	x	x	i
CCCCCCCCN1C(=O)[C@H](CC(=O)N2CCCCC2)C[C@@]2(C(=O)OC)CC(C)(C)CC=C12	-36%	8%	i	u
Fc1ccc(-c2nc3ccc(Br)cn3c2Cc2ccccc2)cc1	17%	35µM*	i	i
Cc1ccc(C(=O)N(Cc2nc(-c3ccc(C)cc3)no2)C(C)C)cc1	1%	13%	i	i
CNc1c(Br)cc(/C=C2\C=C(C(O)c3cc(Br)c(NC)c(Br)c3)c3ccccc32)cc1Br (stereo not drawn)	0%	x	x	x
O=C(CN1C(=O)COc2ccc(S(=O)(=O)N3CCCC3)cc21)NCCc1ccc(Cl)cc1	x	-4%	i	i
CCCCN(CC)CCNC(=O)CCn1cnc2onc(-c3ccc(F)cc3)c2c1=O	x	3%	i	i
Nn1c(SCC(=O)Nc2ccc(S(=O)(=O)Nc3nccs3)cc2)nnc1-c1ccco1	x	x	x	i
CCOC(=O)c1nnsc1Nc1ccc(C)c(C)c1	-5%	11µM*	i	i
Cn1cc(C(CO)Cc2ccccc2)c2ccccc21 (stereo not drawn)	18µM*	u	i	i
C(/Oc1ccccc1)=C1\Nn2c(nnc2-c2cc(-c3ccccc3)n[nH]2)S1	5%	x	x	x
COc1ccc(C2Nc3ccccc3C(=O)N2Cc2ccccc2)cc1COc1ccc([N+](=O)[O-])cc1 (stereo not drawn)	0%	x	x	x
O=C1NC[C@H](c2ccccc2)OC(=O)[C@H](Cc2ccc(F)cc2)CC/C=C/C[C@H]1CC(=O)N(CCO)Cc1ccccc1	-1%	7%	i	32µM*
COc1cc(C(C)=O)ccc1OCC(=O)c1cc(C)n(C2CC2)c1C	5%	25µM*	i	i
CCN(N=O)c1ccc(/C=C2\C=Cc3ccccc32)cc1	2%	x	x	x
CC(=O)c1ccc(NC(=O)c2nc(-c3ccccc3)n(-c3ccc(Cl)cc3)n2)cc1	x	7.9µM*	i	i
Cc1ccc(OCCCC(=O)ON=C(N)c2ccccc2C)cc1	12%	u	i	i
SMILES	aSyn yeast inh	TDP-43 yeast inh	Abeta rescue	FUS yeast rescue
CCN1CCN(C(=O)/C=C/c2ccc(C)o2)CC1	-1%	11%	i	x
COc1ccc(S(=O)(=O)N(C)C[C@H]2Oc3ccc(NS(=O)(=O)c4ccccc4)cc3C(=O)N([C@H](C)CO)C[C@@H]2C)cc1	0%	4%	i	18µM*
O=C(Nc1nnc(C2=COCCO2)o1)c1cccc([N+](=O)[O-])c1	-2%	9%	i	i
Cn1nc(-c2ccccc2)c(C(=O)Nc2ccc(Cl)cc2)c1Cl	4%	3.2µM*	i	i
CCC[C@H]1[C@@H](OC(=O)NCCc2c[nH]c3ccccc23)CC[C@@]23CCCN2C(=O)CCC[C@@H]13	x	x	x	i
COc1ccc(-c2nnc(SC(C)C(=O)Nc3cccc(Cl)c3)o2)cc1 (stereo not drawn)	14%	13µM*	i	i
N#CC(C#N)=C1C=CC=CN1/C(=C\c1ccccc1)C(=O)c1cccs1	u	4.5µM*	i	i
